Hit rate of the full screen: of about 53,000 sequences, about 3,700 (7%) were called active. Shown is part of a subset that was picked to be rich in actives. Values without a mark were called inactive.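 The calls were made as follows: active = gene knockdowns whose robust z-score for IL-1 alpha signal is at least 2 or at most -2, so actives lie on both sides; inactive = the rest.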

This assay is described as follows: Components of the Cytosolic LPS Sensing Pathway: Gene Identification via Genome-wide siRNA Screen.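 Also: robust z of the log signal after scaling to non-targeting control siRNA wells of the plate.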 The conditions noted are these: RAW264.7 macrophages, IL-1a HTRF, actives lie on both sides, screened at 100 nM (by protocol), cells primed 5 h with Pam3CSK4 first. In a few lines: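 Read-out: IL-1a HTRF on supernatant, divided by plate negative-control median ×100, log-transformed and converted to robust z-score. Cells were RAW264.7 given 100 nM siRNA, Pam3CSK4-primed 5 hours, then LipidA-transfected 24 hour.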
A general note: TR-FRET usually uses a lanthanide donor and a delayed reading to cut background.
Consider GAGAAUGAGUUCUGCCCAGTT against Lhb, for which the z-score is 2.24 (active).
GCCAUUCUUUGAAAAGAGGTT against Ak8: the z-score was -1.77.
As for CCUGUUUCAGUCAUUAGUGTT against Slc22a2, the z-score is 2.6 (active).
To GGACUUUGAAAAGAGAAUUTT against Polb belongs -0.213; to CGUGAUUUCAGUGAGGGUGTT against Tarsl2, 0.996.
With GGAUUUUACAUUUCUACACTT against Tmprss15, the z-score is 2.14 (active).
On to CCAAUUCAAUUAGACUAGATT against 9430015G10Rik, for which the z-score is 0.89.
Regarding CCCACCUUAUGGGACAAAATT against Hlf, the z-score was 2.05 (active).
To GCACGGAAGACUUACGAACTT against Cstf3 belongs 0.439.
As for GCCUCUGAAAGUGUAAUUATT against Ccdc103, the z-score was 0.184.
Regarding GGAUCCUGAAAUCAAAACUTT against Mbl1, the z-score was -0.316.
In the case of CCUGAUGUAACUAUAAACATT against Adam32, the z-score was -0.107.
To CCCAUACUAAAAUUGUUGATT against Adam29 belongs 0.253; to CCUAGAGCUUUUCAGAAUATT against Rsl1d1, 0.4; to GCUCAAUUGUUCUUCUUUUTT against Olfr806, -1.13.
For GGCCAAUGCCCUUUUUUGATT against Spem2, the z-score was 0.427.
To GGUUUGAAGAUGAUGCCUCTT against Nfkbil1 belongs -0.848; to GGAGACGAGAAACAAACCCTT against Diaph2, 1.68; to GCACAAGAGGUAUCCUUGCTT against Gm5111, 0.000682.
As for GUAUGUUGACAUUUGCCUGTT against Olfr113, the z-score is -2.05 (active).
In the case of GGAAACAAAAGGAUUUCUGTT against Fbxl13, the z-score was 1.24.
In the case of CCUCUGUUUGUGCGCCAUATT against Uqcrfs1, the z-score is 0.402.
With GGAGUCAGUACUGUAAAAUTT against Rin2 the figure was -1.91.
Take GGAUGUGUCAGGAAAAUAGTT against Ctsm: the z-score was -0.176.
With GCUCACUUGUAGUGCUUUATT against Arf2 the figure was 1.88; with GCUGAUGGACAAAUUCCACTT against Rapgef1, 0.505; with GGUCAUGAAUUACUAUUCCTT against Cyth2, 1.02.
In the case of GACCAGAAAUUUAAGUGCUTT against Dnajc30, the z-score was 1.5.
With GCUACUCUCUAUUGGUUUUTT against Gpr45 the figure was 2.45 (active); with GGCGAUAUUCUUAAUUAUCTT against Mfsd6, 0.735.
In the case of GCUAGAUUUGAUGGUUCAGTT against Cacng5, the z-score is -1.62.
As to “GCUAGAUAAACUCUCUCAATT against Cxcr5”, the z-score was 0.73.
With CCGUACGAUGAUAAUACCATT against Clec4a3 the figure was 2.29 (active); with GGGUGAAGAGAGAUGAAAATT against Krt82, 1.64; with GCCAAGAAAGAUCAUUGACTT against Far2, -0.703.
In the case of GCUAGGUCAGGGAGUUUUATT against Exosc2, the z-score was 3.33 (active).
In the case of ACACCUGCCUGCAUCUACUTT against Tcp10a, the z-score is 1.5.
On to GCGGAUCUGCUUUUUGCACTT against Ttc14, for which the z-score is -0.105.
GCCCAAAGAUGACAUCGUATT against Gars: the z-score was 1.74.
Turning to GGAUCAGCAACAGUCUCCATT against 1700029M20Rik, the z-score was -2.01 (active).
GGUCUUUGAUCUACGAAUGTT against Rhobtb2: the z-score is 0.825.
GGCUAUUAACAUCUCAGUUTT against Rhbdd1: the z-score is 0.0309.
As for GGCUGUCAGAACCAACUACTT against Tshb, the z-score is 0.214.
For the sequence GGAGAAGGGCCUGAAGUAUTT against Lsm5, the z-score was -1.77.
Turning to GGAUACAAUCCUUUUGGAUTT against Dnajb1, the z-score is 0.205.
With GGAAUUAACAGAGAAGAAATT against Rgs13 the figure was -0.848.
As to GCCAAUGAGAGUAGGAAAGTT against Elovl3, the z-score is 1.43.
To GCCGUGUGGUAAUAGUGUCTT against Dhrs13 belongs 0.442.
In the case of CCAGGAUCCUGUUUCUGACTT against AF067061, the z-score is 2.19 (active).
With GGAUUCAAUUUUUUGCCAUTT against Pbdc1 the figure was -1.74; with GGAGGGCAUCCUCUUCAAATT against Drc3, 0.312.
As to GGAAGAAGCAGAAGAACAUTT against Rpl12, the z-score was 2.55 (active).
As to CCGAAUCUGUCGUCAAGGUTT against Trem3, the z-score is 0.552.
As for GGUCGAAGUAUUGGAAAAUTT against Hesx1, the z-score was -1.71.
With GGGAACAAGACAACACAGCTT against Adam11 the figure was 2.03 (active).
With GCUGGUGGCAAUCAGAAAATT against Nppc, the z-score is 0.121.
To GGUUAUUGAUGUGACGAUGTT against Rem2 belongs 1.36; to GGAAAUAAACAAGUCCCACTT against Urm1, 0.465.
Turning to GCAAAUGGUGCAUACGUGATT against Slc35d1, the z-score is 0.211.
With GCCAAAUUAGCAGCUUGUGTT against Rln3, the z-score was -0.0674.
For the sequence GCUGACUCCGUGUUUUUAATT against Arhgef18, the z-score is -0.539.
Turning to GGAAAAAACCACGAUUGAGTT against Pecam1, the z-score is -0.434.
Consider GGAUAAAGCAUCAGACAAATT against Hmgn1, for which the z-score is -0.202.
In the case of GCCGAUUCUCAUAUUUGACTT against Exo1, the z-score was -0.742.
Consider CGACUUUGGACAAAAAUUGTT against Kdm2a, for which the z-score is 0.638.
For the sequence CCUUCUAAUUAUCACCAAATT against Arhgap18, the z-score was -0.102.
To GCUCUGCUCUUCUGAAGCATT against Dohh belongs -2.42 (active).
As for CCCUCAAUCUAACAGUGCATT against Dsg1b, the z-score was 0.75.
In the case of “GCACCAGUCGGUAUUCACATT against C1qc”, the z-score was -0.665.
For the sequence GCUUUUGGACUGAAUCUCATT against 2210016L21Rik, the z-score is 2.78 (active).
AGGUCAAUAAAGAGUGUGATT against Fam25c: the z-score is -1.66.
Turning to GGAGUGUGUAAAGACAUAATT against Rnase2a, the z-score was -0.685.
Consider GGACAUCCAUCAGUACAGGTT against Hras, for which the z-score is 0.812.
For the sequence GGCUGGUUUAUUUGUGGACTT against Cemip2, the z-score was 0.574.
As to GGCAACAGUAUUUAUGAAUTT against Sim2, the z-score was -0.45.
With GCAUCGUGUGCAAGAUCCUTT against Atp4b, the z-score was 2.74 (active).
With GGAUUAGGUCAUUAUUAGGTT against Kcne3 the figure was -0.202; with GGUAUGAGCUGAUCAAGUATT against Slc27a2, 1.67; with GGUCCCUAGCACUAUUUUUTT against Hes6, 1.04.
Consider GCAGUCUUCCCUCAUCCUUTT against Cox8a, for which the z-score is 1.74.
Regarding GGGUCUAGAGUGCAUCUUCTT against Krt78, the z-score is 0.418.
Take GGAUGUGUCAGAAAAGUUATT against Lars2: the z-score was 0.641.
As to GGAGUAUCGUAAUGCGGACTT against C4b, the z-score was 0.598.
As to CCAUGUUCGGACGUGGUCUTT against Shkbp1, the z-score was -1.17.
For the sequence GGCUCACGAGGAACUAAAUTT against Ift52, the z-score was 0.115.
Regarding GGAAUUUAGAAAAUGUGACTT against Vmn1r227, the z-score was -2.67 (active).
Consider CCCGAAGAGCAAAAAAGAUTT against 1110004F10Rik, for which the z-score was -1.5.
To GGGUUUCCACAGACAAUGUTT against V1rg10 belongs -0.837; to GCAUUGUGCUUUUGACAACTT against Abca15, -0.173; to GGAUGAAGAUGAAAAAGAUTT against Hoxc9, -0.247.
For the sequence CCAGCCGUAUUACAACUACTT against Bpnt1, the z-score was 2.12 (active).
To GGCUGCCUAACUGAUAACATT against Inpp4b belongs 0.24.
On to GGACAGAAAGGUACCCUUATT against Slc30a5, for which the z-score is 0.461.
With GGUCUGGAUGCUUUAGAAUTT against Fam114a1, the z-score was -0.373.
As for GGCUUUGUGGACUUAAUUATT against Cyb5r2, the z-score is -1.
For the sequence GGAAGAAUUUAAGAAGUUCTT against Pdia3, the z-score is 1.24.
Take GCCAGGAAUGCUAUUCUCGTT against Lrg1: the z-score is -2.26 (active).
Regarding GGAAGUUUAAAGUCUAGAATT against Adcy7, the z-score was 0.477.
With GGACUUGUCCGCUCAUUGGTT against Usp54 the figure was -1.13.
Regarding CCAGAGAUUCCCACACGUCTT against Havcr1, the z-score is -1.37.
For AGUCAAGACCCAUAGAAAATT against Ociad2, the z-score is -1.87.
Turning to UCACAGUCAUCAUUGUUUCTT against Olfr825, the z-score is -2.83 (active).
With GGGCUUUGAUCAGUUCUACTT against Hoxd11 the figure was 1.88.
As to GGGUGUCUUUCCUGUGUGATT against Pkmyt1, the z-score is -0.804.
On to GGUUGUGUUUACCAUGAAGTT against Rps6ka6, for which the z-score is 0.684.
For the sequence GGACCAGACAGGAAGUAUUTT against Snx20, the z-score is 2.3 (active).
GGGUAUGCAGAAGGGAACATT against Nrap: the z-score was 0.424.
With GGGCUUUUACUCCUACCUGTT against Slc43a2 the figure was -0.794.

The values are drawn from PubChem BioAssay AID1508600 (Functional Genomics Laboratory (NCATS/FGL), 2020).
